This passage reports AC50 and outcome results from PubChem BioAssay (EPA / NIEHS).

SMILES strings stand for the structures. Active and inactive are the calls of the source. Rule for the calls: active = hit-call score of the fitted dose curve at least 0.9, where 1 is the maximum; inactive = score below 0.9.

Test [1] is described as follows: APR_HepG2_P-H2AX_72hr: Apredica 72-hour HepG2 Assay for H2AX Phosphorylation (AID 2282916).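 Note: phospho-histone H2A.x immunostain intensity per cell marking DNA damage.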 To be noted: imaging, actives raise or lower the signal. The method, boiled down:
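Phospho-histone H2A.x immunofluorescence, multiplexed with Hoechst and c-Jun, quantified by high-content imaging. Compounds applied to HepG2 for 72 h across ten concentrations (0.39–200 uM, 0.5% DMSO), in duplicate; DMSO baseline.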

Test [2] is described as follows: APR_HepG2_MitoMembPot_72hr: Apredica 72-hour HepG2 Assay for Mitochondrial Membrane Potential (AID 2282917). To be noted: imaging, actives raise or lower the signal. The method, boiled down: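 HepG2 cells dosed 72 hr with compound at 0.39–200 uM in duplicate, 0.5% v/v DMSO final. Mitochondria stained with 250 nM MitoTracker Red CMXRos for 30 min before formaldehyde fixation, imaged by high-content fluorescence; bidirectional fit versus DMSO.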

A short description of test [3]: APR_HepG2_MitoticArrest_72hr: Apredica 72-hour HepG2 Assay for Mitotic Arrest (AID 2282918). Particulars: high-content imaging, actives raise or lower the signal. The method, boiled down: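 High-content imaging of fixed human HepG2 cells after 72 h compound exposure (0.39–200 uM, duplicates, 0.5% DMSO); mitotic arrest scored from phospho-histone H3 and nuclear Hoechst staining relative to DMSO.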

The nature of test [4]: APR_HepG2_MicrotubuleCSK_72hr: Apredica 72-hour HepG2 Assay for Microtubule CSK Stabilty (AID 2282919). To be noted: HepG2 microtubule cytoskeleton, high-content imaging, actives raise or lower the signal. The method, boiled down: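 HepG2, 72 hr cmpd exposure, 0.39–200 uM (10 pts, duplicate), 0.5% DMSO. 3.7% formaldehyde fix, 0.5% Triton perm, anti-alpha-tubulin/Cy5 plus Hoechst. HCS fluorescence intensity; bidirectional fit vs DMSO baseline; taxol as positive control.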

Test [5] is described as follows: APR_HepG2_P-H2AX_24hr: Apredica 24-hour HepG2 Assay for H2AX Phosphorylation (AID 2282920). Particulars: high-content imaging, actives raise or lower the signal. The method in brief: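 High-content imaging of phospho-histone H2A.x immunofluorescence, nuclei counterstained with Hoechst 33342, in fixed HepG2 cells. Compounds ran 0.39–200 uM in duplicate for 24 h, final DMSO 0.5%. Signal change fitted both directions against DMSO.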

The nature of test [6]: APR_HepG2_StressKinase_72hr: Apredica 72-hour HepG2 Assay for Stress Kinase (AID 2282921). Particulars: HepG2 stress kinase (phospho-c-Jun) imaging, actives raise or lower the signal. The method, boiled down: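 Stress kinase signal is phospho-c-Jun immunofluorescence (1:500 primary, Cy3 secondary) in fixed, permeabilized human HepG2 cells imaged at 20x. Exposure lasted 72 hr over ten concentrations from 0.39 to 200 uM, 0.5% DMSO, in duplicate. Bidirectional fit versus DMSO.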

Test [7] can be described thus: APR_HepG2_StressKinase_24hr: Apredica 24-hour HepG2 Assay for Stress Kinase (AID 2282922). Particulars: HepG2 stress kinase (phospho-c-Jun) imaging, actives raise or lower the signal. The method, boiled down:
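Read-out: phospho-c-Jun immunofluorescence (Cy3 secondary) quantified by high-content imaging at 20x, nuclei defined by Hoechst 33342. Human HepG2 liver cells dosed 24 hr, 0.39–200 uM, DMSO 0.5% v/v; gain or loss of signal fitted relative to DMSO.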

Test [8] is described as follows: APR_HepG2_p53Act_72hr: Apredica 72-hour HepG2 Assay for p53 Activation (AID 2282923).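 Note: average cellular p53 protein immunofluorescence intensity in HepG2 cells.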 Particulars: high-content imaging, actives raise or lower the signal. The method, boiled down:
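After 72 h with compound (ten points, 0.39 to 200 uM, final DMSO 0.5% v/v), fixed HepG2 cells were labelled with sheep anti-p53 and Hoechst 33342 and imaged; gain or loss versus DMSO scored.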

Test [9] in a line: APR_HepG2_MitoMass_72hr: Apredica 72-hour HepG2 Assay for Mitochondrial Mass (AID 2282924).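 Note: MitoTracker Red CMXRos stain intensity per cell imaged as mitochondrial mass.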 Particulars: high-content imaging, actives raise or lower the signal. The method, boiled down:
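Read-out: MitoTracker Red fluorescence intensity from automated imaging (20x, six fields per well) in human HepG2 liver cells. Dosing ran 72 hr, 0.39–200 uM, 0.5% DMSO; bidirectional curve fitting versus DMSO baseline.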

A short description of test [10]: APR_HepG2_NuclearSize_72hr: Apredica 72-hour HepG2 Assay for Nuclear Size (AID 2282925). Particulars: high-content imaging, actives raise or lower the signal. The method in brief: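 Read-out: nuclear diameter from Hoechst 33342 images (ArrayScan, 20x, six fields/well), via cell-cycle image analysis. HepG2 were dosed 0.39–200 uM for 72 hr in 0.5% DMSO. Bidirectional fit relative to DMSO.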

The nature of test [11]: ATG_CRE_CIS: Attagene CIS-FACTORIAL HepG2 Assay for human cAMP Responsive Element (CRE) binding protein 3 (AID 2282926). Particulars: HepG2 CRE cis-reporter, Attagene multiplexed mRNA; actives raise or lower the signal. The method in brief: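 Endogenous transcription factor activity read via CRE-regulated reporter transcripts in transfected HepG2 cells. After 24 h exposure, RNA was reverse-transcribed, amplified, fluorescently labelled and sized by capillary electrophoresis; gain or loss fitted against DMSO.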

The target of test [12] is CCAAT/enhancer-binding protein beta (Homo sapiens) (UniProt P17676). As to the kind of experiment: ATG_C_EBP_CIS: Attagene CIS-FACTORIAL HepG2 Assay for human CCAAT/Enhancer Binding Protein (C/EBP) beta (AID 2282927). Particulars: HepG2 Attagene cis-factorial transcription factor reporter; actives raise or lower the signal. The method in brief: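 HepG2, transient MRTU transfection, 24 h treatment. RT-PCR plus CE fluorescence; DMSO negative control, bidirectional fit.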
Sequence of CCAAT/enhancer-binding protein beta (Homo sapiens) (P17676 whole entry, looked up): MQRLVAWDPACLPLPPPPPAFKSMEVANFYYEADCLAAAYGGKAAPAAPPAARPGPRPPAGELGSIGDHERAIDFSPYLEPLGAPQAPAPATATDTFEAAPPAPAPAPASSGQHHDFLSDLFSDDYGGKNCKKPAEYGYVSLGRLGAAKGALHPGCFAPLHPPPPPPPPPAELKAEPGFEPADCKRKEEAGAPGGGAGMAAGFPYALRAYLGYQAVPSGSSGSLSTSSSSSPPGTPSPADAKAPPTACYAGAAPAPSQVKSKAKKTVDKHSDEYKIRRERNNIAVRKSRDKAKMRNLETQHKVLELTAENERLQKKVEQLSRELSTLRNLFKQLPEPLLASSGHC

Test [13] is described as follows: ATG_CMV_CIS: Attagene CIS-FACTORIAL HepG2 Assay for human CMV (Internal Marker) (AID 2282928).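 Note: endpoint acts as a background internal control marker rather than a target.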 To be noted: HepG2 CMV promoter reporter, transcription factor profiling; actives raise or lower the signal. The method in brief:
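Fluorescence intensity of RT-PCR-derived reporter fragments, resolved by capillary electrophoresis, gives the signal. HepG2 liver cells bearing transfected cis-element reporters were treated 24 h; activity in either direction was fit relative to DMSO-treated controls.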

Test [14] is described as follows: ATG_DR4_LXR_CIS: Attagene CIS-FACTORIAL HepG2 Assay for human Liver X Receptor (LXR), DR4 submotif (AID 2282929). Particulars: HepG2 Attagene DR4 cis-reporter, mRNA transcription; actives raise or lower the signal. The method in brief:
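Transiently transfected HepG2 liver cells; cis-regulated reporters; 24 h dosing. RT-PCR plus CE read-out of reporter mRNA. DMSO baseline, bidirectional curve fitting.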

Test [15] deals with Aryl hydrocarbon receptor (Homo sapiens) (UniProt P35869). Briefly: ATG_Ahr_CIS: Attagene CIS-FACTORIAL HepG2 Assay for human Aryl Hydrocarbon Receptor (Ahr) (AID 2282930). Particulars: HepG2 AhR cis-factorial reporter transcription; actives raise or lower the signal. The method in brief: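 Endogenous factor activity is tracked through cis-promoter reporter units transfected into HepG2 cells. Transcript levels at 24 h are read by fluorescent RT-PCR and capillary electrophoresis, with activity in either direction scored relative to DMSO.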
Sequence of Aryl hydrocarbon receptor (Homo sapiens) (P35869 whole entry, looked up): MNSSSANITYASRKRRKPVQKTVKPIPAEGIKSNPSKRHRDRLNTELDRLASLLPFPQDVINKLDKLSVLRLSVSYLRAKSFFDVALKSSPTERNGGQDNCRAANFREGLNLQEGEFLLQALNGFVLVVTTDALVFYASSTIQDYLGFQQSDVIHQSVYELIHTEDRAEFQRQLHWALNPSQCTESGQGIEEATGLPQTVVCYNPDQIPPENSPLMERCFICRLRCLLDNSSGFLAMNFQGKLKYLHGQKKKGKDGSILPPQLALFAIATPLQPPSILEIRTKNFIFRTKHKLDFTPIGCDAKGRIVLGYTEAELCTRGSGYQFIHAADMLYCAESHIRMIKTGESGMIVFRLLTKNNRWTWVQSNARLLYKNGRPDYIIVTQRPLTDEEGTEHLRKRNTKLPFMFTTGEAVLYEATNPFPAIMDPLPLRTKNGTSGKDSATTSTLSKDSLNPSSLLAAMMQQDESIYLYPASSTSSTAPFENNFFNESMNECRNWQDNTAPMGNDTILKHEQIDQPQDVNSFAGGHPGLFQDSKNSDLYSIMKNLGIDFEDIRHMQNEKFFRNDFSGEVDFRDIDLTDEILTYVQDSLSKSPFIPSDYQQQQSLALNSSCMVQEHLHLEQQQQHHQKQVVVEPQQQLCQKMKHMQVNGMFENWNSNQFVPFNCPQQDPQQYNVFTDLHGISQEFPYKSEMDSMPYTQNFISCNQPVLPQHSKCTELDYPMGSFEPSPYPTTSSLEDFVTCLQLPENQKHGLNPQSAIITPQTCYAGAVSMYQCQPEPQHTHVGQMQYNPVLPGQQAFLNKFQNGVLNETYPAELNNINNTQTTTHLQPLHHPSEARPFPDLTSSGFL

A short description of test [16]: ATG_AP_1_CIS: Attagene CIS-FACTORIAL HepG2 Assay for human Activator Protein 1 (AP-1) (AID 2282931). To be noted: HepG2 Attagene cis-factorial AP-1 reporter mRNA; actives raise or lower the signal. The method, boiled down: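 We transfected HepG2 cells transiently with a set of cis-regulated reporter transcription units, dosed them for 24 h, and quantified reporter mRNA via RT-PCR and capillary electrophoresis, scoring gain or loss of signal relative to DMSO.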

Test [17] is described as follows: ATG_AP_2_CIS: Attagene CIS-FACTORIAL HepG2 Assay for human Activator Protein 2 (AP-2) (AID 2282932). Particulars: HepG2 AP-2 cis-reporter, Attagene transcription factor profiling; actives raise or lower the signal. The method, boiled down:
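Liver-derived HepG2 line, cis-reporter system measuring endogenous factors; 24 h dosing; reporter mRNA detected by fluorescent RT-PCR and capillary electrophoresis.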

A short description of test [18]: ATG_BRE_CIS: Attagene CIS-FACTORIAL HepG2 Assay for human Bone Morphogenetic Protein (BMP) Response Element (BRE) (AID 2282933). To be noted: HepG2 BMP response element reporter, Attagene transcription factor profiling; actives raise or lower the signal. The method, boiled down: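 HepG2 cells transiently transfected with CIS reporter units (endogenous TF activity, BMP response element), dosed 24 h. Reporter mRNA quantified by RT-PCR, fluorescent labelling and capillary electrophoresis; bidirectional fit vs DMSO baseline.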

The target in test [19] is Retinoic acid receptor alpha (Homo sapiens) (UniProt P10276). As to the kind of experiment: ATG_DR5_RAR_CIS: Attagene CIS-FACTORIAL HepG2 Assay for human Retinoic Acid Receptor Alpha (RARE), DR5 submotif (AID 2282934).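 For AC50: reporter responds to endogenous RAR alpha beta and gamma in HepG2 not RARA alone.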 To be noted: HepG2 Attagene cis-factorial RARE DR5 reporter, mRNA; actives raise or lower the signal. The method, boiled down: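 After 24 h of chemical exposure, transiently transfected HepG2 cells were lysed for total RNA; the DR5-regulated reporter transcript was quantified via RT-PCR and capillary electrophoresis, with activity fitted bidirectionally against DMSO.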
Sequence of Retinoic acid receptor alpha (Homo sapiens) (P10276 whole entry, looked up): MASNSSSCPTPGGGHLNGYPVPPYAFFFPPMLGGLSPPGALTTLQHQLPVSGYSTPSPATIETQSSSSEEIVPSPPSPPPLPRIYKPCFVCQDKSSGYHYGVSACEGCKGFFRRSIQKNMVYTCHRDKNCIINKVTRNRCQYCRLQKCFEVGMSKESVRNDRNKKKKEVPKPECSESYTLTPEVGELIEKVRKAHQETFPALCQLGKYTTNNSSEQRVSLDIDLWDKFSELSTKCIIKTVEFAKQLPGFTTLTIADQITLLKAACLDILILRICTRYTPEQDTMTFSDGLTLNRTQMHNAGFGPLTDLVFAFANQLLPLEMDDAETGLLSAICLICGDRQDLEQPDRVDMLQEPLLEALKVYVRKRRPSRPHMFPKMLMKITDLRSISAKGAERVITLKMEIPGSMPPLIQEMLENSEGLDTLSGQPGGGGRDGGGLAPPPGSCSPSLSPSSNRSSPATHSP

Test [20] in a line: APR_HepG2_CellLoss_72hr: Apredica 72-hour HepG2 Assay for Cell Loss (AID 2282915). To be noted: high-content imaging. The method in brief:
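HepG2 cells exposed 72 h to compound at 0.39–200 uM (10 concentrations, duplicate) in 0.5% DMSO. Fixed with 3.7% formaldehyde and Hoechst 33342-stained. Imaged at 20x; nuclear count gives cell number, fitted bidirectionally versus DMSO.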

The AC50 is the midpoint of the concentration-response curve, whichever way the signal moves. `CN1CSC(=S)N(C)C1`: the AC50 in test [1] is 4.12 µM (active); in test [4] it was 66.4 µM (active); in test [5] it was 21.8 µM (active); in test [7], 26.3 µM (active); in [9] it was 57.2 µM (active); in test [11] it was 50 µM (active). In addition, the AC50 in test [18] was 15.4 µM (active). The compound was classed as inactive in test [2], in test [3], in test [6], in test [8], in test [10] and in test [12]. For the same compound, the result in [13], in [14], in [15], in [16], in [17] and in test [19] was inactive.
As for `Clc1ccccc1-c1nnc(-c2ccccc2Cl)nn1`, the AC50 is 39.7 µM (active) in test [20], 46.4 µM (active) in [1] and 12.8 µM (active) in [4]. Also, the compound was classed as inactive in test [2], in test [3], in [5], in test [6], in [7] and in [9]. Also, the call in test [10], in test [11], in test [12], in [13], in test [16] and in test [17] was inactive. The result in test [18] and in [19] was inactive.
In the case of `CNC(=O)/C=C(\C)OP(=O)(OC)OC`, the result in test [20], in [1], in test [2], in test [3], in [4] and in [5] was inactive. The result in test [6], in [7], in test [9], in [10], in [11] and in [12] was inactive. In addition, the result in test [13], in test [16], in [17] and in test [18] was inactive.
Consider `O=[N+]([O-])c1c(Cl)c(Cl)c(Cl)c(Cl)c1Cl`, for which the compound was classed as inactive in test [1], in [2], in test [3], in test [4], in [5] and in test [6]. Also, the result in test [7], in test [8], in test [9], in [10], in test [12] and in test [13] was inactive. The outcome in test [16], in test [17] and in test [18] was inactive. For the same compound, the AC50 in test [11] was 32.2 µM (active); in test [19] it was 13.2 µM (active).
